# High-throughput results (PubChem)
# PLK1 PBD inh: qHTS for Inhibitors of PLK1-PDB (polo-like kinase 1 - polo-box domain): Primary Screen. Serine/threonine-protein kinase PLK1 (Homo sapiens), P53350. Potency, µM, for inactives: max response, negative = inhibition, actives largely listed as inhibitors. 360,000 tested, 2.8% active. Plk1 PBD binding of FITC phosphopeptide, fluorescence polarization. AID 720504, 2013; also: series mostly up to about 57 µM; nearly all actives have a fitted effect of over 65% in size
# Tau fluor cs: Counterscreen qHTS for Inhibitors of Tau Fibril Formation, Fluorescence Polarization; tau K18 P301L Alexa594 fluorescence, heparin fibrillization; Potency, µM (highest dose often 57.7 µM), for the others: top-dose activity change, negative = decrease; 280,000 tested, 0.93% active; AID 1463, 2008; also: nearly all actives have a fitted effect of over 55% in size
#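 Human tau K18 P301L (15 uM unlabeled, 0.24 uM Alexa 594-labeled) in 100 mM sodium acetate pH 7 with 20 uM heparin, 6 hr at 37 C. ThT 30 uM added, 1 hr ambient; Alexa 594 FP and total fluorescence read at 555/632 nm.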
# Tau fibril FP: qHTS for Inhibitors of Tau Fibril Formation, Fluorescence Polarization. Microtubule-associated protein tau (Homo sapiens), P10636. 280,000 tested, 0.39% active. K18 P301L tau heparin fibrillization, Alexa594 FP, 6 h. AID 1468, 2008. Potency, µM (titrated, usually from 57.7 µM), inactives show at the highest dose activity, negative = inhibition, most hits filed as inhibitors; also: nearly all actives have a fitted effect of over 55% in size
#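 Heparin (20 uM) drove fibril formation of recombinant tau K18 P301L, 15 uM unlabeled with 0.24 uM Alexa 594 label, for 6 hr at 37 C in 100 mM sodium acetate pH 7. Fluorescence polarization (555/632 nm) read 1 hr after 30 uM ThT.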
# Tau ThT inhib: qHTS for Inhibitors of Tau Fibril Formation, Thioflavin T Binding; recombinant tau K18 P301L, heparin-induced fibrillization, ThT fluorescence; Potency, µM (top dose mostly 57.4 µM), without a hit: at the highest dose activity, negative = inhibition, actives largely listed as inhibitors; Microtubule-associated protein tau (Homo sapiens), P10636; 270,000 tested, 2.1% active; AID 1460, 2008; also: nearly all actives have a fitted effect of over 55% in size
#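 ThT emission at 510 nm, taken 1 hr after adding 30 uM dye, quantifies aggregates formed when 20 uM heparin acts on human tau K18 P301L for 6 hr at 37 C.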
# VDR inh: Inhibitors of the vitamin D receptor (VDR): qHTS; AID 504847, 2011; 400,000 tested, 0.93% active; VDR-SRC2-3 peptide fluorescence polarization, 2 h; Potency, µM, for inactives: max response, negative = inhibition, hits mostly inhibitors; Vitamin D3 receptor (Homo sapiens), P11473
#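 Reagent solutions, kept cold and dark, are dispensed first; compounds are then pinned in at 23 nl, plates briefly spun, and incubated 2 h at ambient temperature. Inhibition of VDR–SRC2-3 peptide binding is read by fluorescence polarization.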
# Sfp inh: qHTS Assay for Inhibitors of Bacillus subtilis Sfp phosphopantetheinyl transferase (PPTase); 4'-phosphopantetheinyl transferase ffp (Bacillus subtilis), Q9F4F7; AID 1490, 2009; Biochemical Sfp PPTase activity, qHTS; 310,000 tested, 3.5% active; Potency, µM, without a hit: largest response in the series, negative = inhibition, usual class: inhibitors;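 also: the enzyme is Sfp with the accession as filed and its product quenches rhodamine fluorescence; 0% = enzyme reaction without inhibitor and -100% = no enzyme wells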
#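 Sfp 15 nM + cpd, 15 min RT; start w/ rhodamine-CoA 5 uM, BHQ-2-YbbR 12.5 uM (final); 50 mM Hepes pH 7.6, 10 mM MgCl2, 0.01% NP-40, 0.01% BSA; read 525/598 nm at 0 and 30 min.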
# * hit, by the source's call; ? = inconclusive; . = no result given. A selection: hits, their analogues and other compounds. The true share with any hit is near 6%. Calls follow the shape of the dose curve; as a rule, active = well fitted curve in the direction sought with a large enough effect; inconclusive = small, poorly fitted or top-dose-only effect, or another doubt; inactive = no such curve, though single readings can be large; an effect the other way counts as inactive or inconclusive. Unless noted, % is scaled to controls: 0 for no effect and ±100 for the full control effect; potency is read from the fitted curve at half-maximal effect.
SMILES,PLK1 PBD inh,Tau fluor cs,Tau fibril FP,Tau ThT inhib,VDR inh,Sfp inh
Cc1cccc(C)c1Nc1nnc(SCC(=O)c2ccc(Br)s2)s1,24µM*,-14%,-1%,-7%,?,2%
C=CCn1c(SCC(=O)NCCOC)nc2scc(-c3ccco3)c2c1=O,?,-17%,16µM*,22µM*,-9%,10µM*
O=C(c1ccc(Br)s1)N(Cc1cccnc1)c1nc2ccc(F)cc2s1,.,-5%,-7%,3%,1%,.
COC(=O)C1=C(O)/C(=C\c2ccc(CNS(=O)(=O)c3ccc(Cl)cc3)o2)N=C1C,-16%,-20%,-7%,?,1%,35µM*
CC(C)C[C@@H](CC(=O)N[C@@H](CCCN)CC(=O)N[C@@H]1CCCC[C@H]1C(=O)N[C@H](CC(=O)N[C@@H](CCC(=O)O)CC(=O)O)CC(C)C)NC(=O)[C@@H]1CNCC[C@H]1N,.,-2%,1%,-5%,3%,-22%
S=c1[nH]nc(-c2ccc(Br)cc2)n1Cc1ccccc1,12µM*,-18%,7%,-14%,?,11%
C[C@H](CO)N1C[C@H](C)[C@@H](CN(C)Cc2ccc(Oc3ccccc3)cc2)Oc2cc(Br)ccc2S1(=O)=O,0%,.,.,.,.,.
O=C(Nc1ccc(Cl)cc1)Nc1ccccc1Sc1ncc([N+](=O)[O-])s1,8.4µM*,?,?,.,10µM*,50µM*
CC(=O)Nc1ccc(Nc2nc(-c3sc(NC(C)=O)nc3C)cs2)cc1,24µM*,.,.,.,32µM*,?
O=C(Nc1ccccc1)c1cc2c(-c3ccccc3)nn(-c3ccccc3)c2s1,.,?,20µM*,-1%,-6%,.
C/C(CC(=O)Nc1cc(Cl)ccc1Cl)=N\NC(N)=S,-9%,2%,3%,2%,-14%,35µM*
CCOC(=O)c1ccccc1NC(=O)CSc1nc2cn(CC)nc2c(=O)n1Cc1ccc(Cl)cc1,.,-10%,0%,1%,-17%,.
COc1oc(C(=O)NC2CCCCC2)c(-c2ccc(Cl)cc2)c1S(=O)(=O)c1ccccc1,0%,.,.,.,?,.
Cc1c(C(=O)Nc2ccc3c(c2)OCCO3)sc2ncnc(N3CCCCC3C)c12 (stereo not given),0%,.,.,.,8%,14%
O=C(CCN1C(=O)C2CCCCC2C1=O)N1CCN(S(=O)(=O)c2c(F)cccc2F)CC1 (stereo not given),0%,.,.,.,-6%,.
O=C1/C(=C\c2cccs2)N=C(c2cccs2)N1Nc1ccccc1,-16%,?,-18%,10µM*,13%,9%
O=C(O/N=C1/CCSc2ccccc21)c1ccccc1,-2%,-19%,-11%,?,-1%,79µM*
Cc1ccc(NC(=S)NNc2ccc([N+](=O)[O-])cc2S(=O)(=O)Nc2ccccc2C(=O)O)cc1C,27µM*,?,?,7.9µM*,40µM*,40µM*
COc1ccc(-n2c(=O)c(C)nc3cnc(Nc4ccccc4)nc32)cc1,.,.,.,.,6%,17%
Cc1cccc(-n2c(=O)c3c(c4cc(C)ccc4n3C)n(Cc3ccccc3F)c2=O)c1,.,5%,0%,8%,4%,.
Cc1cccc(Nc2ncnc3c2cnn3C)c1C,.,-2%,-6%,6%,-1%,.
O=c1c2c(-c3ccccc3)csc2nc2c3ccccc3c(NCCN3CCOCC3)nn12,-6%,-25%,?,?,17%,35µM*
CCOC(=O)CSc1nnc(COc2ccc3ccccc3c2)o1,27µM*,.,.,.,-22%,19%
CCC(CC)NC(=O)CSc1ccc(S(=O)(=O)N2CCCCC2)cn1,-19%,.,.,.,-12%,.
O=C1/C(=C/c2ccncc2)SC(=S)N1N1CCOCC1,?,-13%,?,?,-21%,56µM*
